Laboratory results: the supplement of paper PMC13094657
Where a name gives a salt, the structure may show the parent alone. ± gives the standard deviation of the averaged measurements.

Tests used:
[1] = system: MDA-MB-231; experiment: cell viability relative to vehicle unstimulated control (fraction); higher = more viable cells; conditions: pre-treatment time: 18 h then 24 h IFNg/TNF
[2] = system: MDA-MB-231; experiment: kynurenine production, fold change vs DMSO IFNg/TNF control; higher = more kynurenine produced (less inhibition); conditions: pre-treatment time: 18 h then 24 h IFNg/TNF
Summary of the method: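 Fold change over cytokine-stimulated vehicle wells on the same plate is the measure used for kynurenine production, averaged across duplicate plates in the first screening round. MDA-MB-231 cells, seeded 24 h beforehand at 7 × 10^4/well in 96-well plates, were pre-treated 18 h with each natural product in 0.1% DMSO and stimulated 24 h at 37°C with IFNγ (1 U/ml) and TNF (6.25 ng/ml). Supernatants were read at 492 nm following trichloroacetic acid and p-dimethylaminobenzaldehyde treatment, against 0–100 μM standards.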
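Throughout, for cell viability relative to vehicle unstimulated control: viability of the cells left after supernatant collection, read with Deep Blue dye added for 4 h, as absorbance at 570 nm minus 600 nm.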

SMILES	cell viability [1]	kynurenine production [2]
C=C1CC[C@@H]2[C@](C)(COC(=O)CCC(=O)O)[C@H](OC(=O)CCC(=O)O)CC[C@@]2(C)[C@@H]1/C=C/C1=CCOC1=O [Dehydroandrographolide succinate] (compound dose: 10 uM)	0.898 ± 0.11	1.2 ± 0.089
C[C@H](CCC(=O)NCC(=O)O)[C@H]1CC[C@H]2[C@@H]3[C@H](O)C[C@@H]4C[C@H](O)CC[C@]4(C)[C@H]3CC[C@]12C [Glycochenodeoxycholic acid (sodium salt)] (compound dose: 10 uM)	0.956 ± 0.082	0.955 ± 0.14
CC1=CC23C(=O)C(C=C4COC(C)(C)OC4C24OC(C)(C)OC14)C1C(CC3C)C1(C)C (stereo not given) [Ingenol-3,4:5,20-diacetonide] (compound dose: 10 uM)	1.04 ± 0.022	1.11 ± 0.045
CC(/C=C/C=C(\C)C(=O)O[C@@H]1O[C@H](CO)[C@@H](O)[C@H](O)[C@H]1O)=C\C=C\C=C(C)\C=C\C=C(/C)C(=O)O[C@@H]1O[C@H](CO[C@@H]2O[C@H](CO)[C@@H](O)[C@H](O)[C@H]2O)[C@@H](O)[C@H](O)[C@H]1O [Crocin II] (compound dose: 10 uM)	0.987 ± 0.09	0.907 ± 0.13
C[C@@H]1CC[C@]2(C(=O)O[C@@H]3O[C@H](CO)[C@@H](O)[C@H](O)[C@H]3O)CC[C@]3(C)C(=CC[C@@H]4[C@@]5(C)C[C@@H](O)[C@H](O)C(C)(C)[C@@H]5CC[C@]43C)[C@@H]2[C@]1(C)O [Rosamultin] (compound dose: 10 uM)	1 ± 0.077	1.09 ± 0.26
